A selection: hits, their analogues and other compounds. The true share with any hit is near 0.47%.
UDG counter: blocks uracil-DNA glycosylase in AID counter-screen. 0.14% of 91,000 active. AID 1347430. Potency, µM (top dose mostly 115 µM), for inactives: at the top dose activity change, negative = inhibition, hits mostly inhibitors. FRET deamination/UDG coupled assay, UDG read, 4 h; note: nearly all actives have a fitted effect of over 65% in size
AID inhibitor: activation induced cytidine deaminase inhibition. AID deamination FRET fluorescence, UDG-coupled, 4 h. Potency, µM (highest dose often 115 µM), usual class: inhibitors. 0.32% of 91,000 active. AID 1347428; note: nearly all actives have a fitted effect of over 25% in size
Target sequence (Q9GZX7 whole entry, looked up): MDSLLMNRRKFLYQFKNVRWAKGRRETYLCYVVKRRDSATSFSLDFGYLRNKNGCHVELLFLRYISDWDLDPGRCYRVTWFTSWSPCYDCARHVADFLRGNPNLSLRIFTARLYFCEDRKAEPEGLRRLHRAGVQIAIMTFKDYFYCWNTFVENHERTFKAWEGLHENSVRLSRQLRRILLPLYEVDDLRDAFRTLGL
Numbers without * were called inactive; i = inactive; u = inconclusive; [ ] = remark or other dose. Calls come from the whole dose curve; as a rule, active = well fitted curve in the direction sought with a large enough effect; inconclusive = small, poorly fitted or top-dose-only effect, or another doubt; inactive = no such curve, though single readings can be large; an effect the other way counts as inactive or inconclusive. % is set by controls: 0 for no effect and ±100 for the full control effect; potency is the fitted concentration of half-maximal effect.

SMILES	UDG counter	AID inhibitor
COc1ccc(C(=O)N(Cc2ccco2)Cc2ccc(C)o2)cc1	12.5%[57.5 µM]	i
COc1ccc(-n2cc(-c3ccccc3)c3c(NC4CCCC4)ncnc32)cc1	-8.2%[57.5 µM]	35.5µM*
Cc1ccccc1-c1nc(CN2CCCC(C(=O)NCc3ccc(Cl)cc3)C2)c(C)o1 (centres undefined)	u	i
CCc1ccc(CNC(=O)C(CC)n2nc(C)c3c(C)n(-c4ccccc4)nc3c2=O)cc1 (centres undefined)	-20.2%	70.8µM*
Cc1cc(C)c2c(-n3cccc3)c(C(=O)NCC(C)c3ccccc3)sc2n1 (centres undefined)	-10.2%	u
CCNC(=O)NC(=O)C(C)OC(=O)c1cc(-c2cccs2)nc2ccccc12 (centres undefined)	0.4%	i
Cc1cccn2c(=O)c3cc(C(=O)N(Cc4ccccc4)C(C)C)sc3nc12	0.0%	79.4µM*
COc1ccc(CNC(=O)CCC(=O)N2CC3CCCN3c3ccccc32)c(OC)c1 (centres undefined)	-5.0%	i
O=C(CCc1ncc(-c2ccc(Cl)cc2)o1)Nc1cc(F)cc(F)c1	4.3%	i
Cn1c(CN2CCOCC2)nnc1SCc1ccccc1Cl	5.0%	i
CCCCNC(=S)N/N=C(/C)c1ccccn1	5.9%	i
CCc1nn(C(C)C(=O)N2CCN(c3cccc(C(F)(F)F)c3)CC2)c(=O)c2cc3occc3n12 (centres undefined)	-14.9%	31.6µM*
O=C(Nc1nonc1-c1ccc2c(c1)CCCC2)c1cc(=O)c2ccc(Br)cc2o1	16.2%	20µM*
CCC(C(=O)NCc1cccc(Br)c1)n1nc(C)c2c(C)n(-c3ccccc3)nc2c1=O (centres undefined)	-19.4%	u
CC(Oc1ccc(C(=O)c2ccccc2)cc1)C(=O)N1CCc2ccccc21 (centres undefined)	79.4µM*	i
COc1ccc(OC)c(C(=O)COC(=O)Cc2ccc(Cl)cc2)c1	-3.0%	i
COc1cccc(C2CC(=O)Nc3nc(N)sc32)c1OCC(C)C (centres undefined)	-13.4%	39.8µM*
COc1ccc(S(=O)(=O)Cc2ccc(C(=O)N3CCN(c4cc(C)ccc4C)CC3)o2)cc1	89.1µM*	u
Cc1cccc(OCC(=O)N(Cc2ccc(N(C)C)cc2)Cc2ccco2)c1C	-18.5%	u
O=C1c2ccccc2-c2ccccc21	-0.1%	i
COc1ccc(-n2c(SCc3nc(-c4ccc(C)cc4)no3)nnc2-c2ccccc2)cc1	-5.0%	i
Cc1nn(-c2ccccc2)c(OC(=O)C(C)C)c1Sc1ccc(Cl)cc1	-21.1%	u
Fc1ccc(CNc2nc(-c3ccccc3)cc(C(F)(F)F)n2)cc1	-20.5%	44.7µM*
CCCN(CCC)CC(O)Cn1cc(/C=C/C(=O)c2ccc(OCC)cc2)c2ccccc21 (centres undefined)	-23.7%	35.5µM*
Cc1nc2nc(SCC(=O)N(C)Cc3ccccc3)nn2c(C)c1Cc1ccccc1Cl	-15.3%	44.7µM*
SMILES	UDG counter	AID inhibitor
CCCCNC(=O)C1CCCN(Cc2nc(-c3ccc(Cl)cc3)oc2C)C1 (centres undefined)	u	i
Nc1nccnc1C(=O)NCC(O)c1ccc(F)cc1F (centres undefined)	-12.8%	i
CC(=O)NCc1ccc(-c2csc(Nc3cccc(C(F)(F)F)c3)n2)o1	1.9%	i
O=C1c2ccccc2C(=O)C1(c1ccccc1)N1CCN(c2cccc(C(F)(F)F)c2)CC1	-14.1%	25.1µM*
O=c1[nH]nc(-c2ccc(N3CCCCC3)c([N+](=O)[O-])c2)c2ccccc12	-0.7%	i
CCC(=O)Oc1c(Sc2ccc(Cl)cc2)c(C)nn1C(C)(C)C	79.4µM*	i
Cc1ccccc1Cn1c(SCc2ccc(C(=O)NCc3cccs3)cc2)nc2ccncc21	3.3%	i
COc1cc(C2CC(=O)Nc3nc(N4CCCCC4)sc32)ccc1OCC(N)=O (centres undefined)	-17.1%	22.4µM*
Cc1ccn2c(Nc3ccccc3)c(-c3c[nH]c4ccccc34)nc2c1	5.8%	i
Cc1ccc(-c2cc(C(=O)O)c3ccc(C)c(C)c3n2)cc1	-3.4%	i
Cc1nc2cccnc2n1C1CCN(S(=O)(=O)c2ccc(Cl)cc2)CC1	u	i
O=C1c2ccccc2C(=O)C1(c1ccccc1)N1CCN(c2cccc(Cl)c2)CC1	-7.6%	i
CCc1cccc(CC)c1NC(=O)C(Sc1ccccc1)c1ccccc1 (centres undefined)	-2.5%	i
Cc1ccc2nc(Cl)c3cc(C(=O)N4CCCC(C)C4)sc3c2c1 (centres undefined)	-24.2%	39.8µM*
COc1ccc(NC(=O)Nc2cn(CC(C)C)c(=O)c3ccccc23)c(OC)c1	-18.3%	i
Cc1ccc2cc(/C=C/C(=O)c3c(C)coc3C)c(Cl)nc2c1	-1.9%	i

High-throughput results deposited in PubChem BioAssay by National Center for Advancing Translational Sciences (NCATS).
